Reference: the supplement of paper PMC3334620
Whole data set: some 33,000 sequences, median “E-score (-0.5 to 0.5)” near -0.021, cut for the highest 2% near 0.32. The entries come from a sample that favours the highest values as a whole.

Molecular target: T1, Zap1 (UniProt P47043)
T1 sequence: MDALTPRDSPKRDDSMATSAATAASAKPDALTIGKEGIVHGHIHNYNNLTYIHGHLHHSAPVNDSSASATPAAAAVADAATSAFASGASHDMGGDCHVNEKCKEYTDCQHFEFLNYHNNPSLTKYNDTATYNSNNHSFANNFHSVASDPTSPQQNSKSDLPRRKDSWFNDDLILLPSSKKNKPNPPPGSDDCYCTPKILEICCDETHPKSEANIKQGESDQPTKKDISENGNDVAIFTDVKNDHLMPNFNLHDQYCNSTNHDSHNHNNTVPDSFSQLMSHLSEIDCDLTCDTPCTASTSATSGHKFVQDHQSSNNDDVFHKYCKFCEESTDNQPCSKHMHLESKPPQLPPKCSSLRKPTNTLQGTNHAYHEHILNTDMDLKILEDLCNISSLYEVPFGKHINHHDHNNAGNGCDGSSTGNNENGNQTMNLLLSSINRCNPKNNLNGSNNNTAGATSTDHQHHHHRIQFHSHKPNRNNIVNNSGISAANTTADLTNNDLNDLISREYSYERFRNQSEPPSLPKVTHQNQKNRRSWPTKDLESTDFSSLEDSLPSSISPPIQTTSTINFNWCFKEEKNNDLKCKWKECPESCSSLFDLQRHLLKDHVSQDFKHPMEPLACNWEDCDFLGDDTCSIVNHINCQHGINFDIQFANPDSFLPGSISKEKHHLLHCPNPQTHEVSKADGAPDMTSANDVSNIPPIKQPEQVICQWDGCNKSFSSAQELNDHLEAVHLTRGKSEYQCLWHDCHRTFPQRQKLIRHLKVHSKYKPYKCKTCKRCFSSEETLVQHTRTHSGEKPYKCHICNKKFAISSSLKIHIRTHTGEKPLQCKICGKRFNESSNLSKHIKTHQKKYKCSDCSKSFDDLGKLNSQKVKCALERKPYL
Assay: PBM E-score (8-mer binding enrichment) (E-score (-0.5 to 0.5)); higher = stronger / more preferred TF binding
Details: protein concentration: 200 nM; construct: GST-full length
Procedure: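 Universal 'all 10-mer' protein binding microarrays (Agilent AMADID 015681) probed with GST-tagged S. cerevisiae TFs (full-length or DBD) made by in vitro transcription/translation (PURExpress), about 100-200 nM. Bound TF was detected with fluorescent anti-GST. Each ungapped 8-mer (which stands for itself and its reverse complement) is scored by the PBM enrichment score (E-score), a modified Wilcoxon-Mann-Whitney statistic from -0.5 to +0.5, computed with the Universal PBM Analysis Suite. Scale: above 0.35 generally sequence-specific binding.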

Point of comparison: AATCAGTC, “PBM E-score” value -0.107. Against it:
- CGTTCCCA — lower, -0.125
- AAGCAATG — higher, 0.0748
- GAGAATAA — higher, 0.0442
- ACGATCGT — higher, 0.0702
- ATACAGAA — higher, 0.0186
- AGTCTAGA — lower, -0.295
- CTGAATGA — higher, 0.0581
- AGATAGCG — lower, -0.163
- AGGCCTTG — higher, -0.0709
- ACATCCAA — higher, -0.00617
- CTGTTATC — higher, 0.0763
- CAGTTATC — higher, 0.0632
- GAGTTATA — higher, 0.142
- GGGTTATA — higher, 0.474
- CGGTTATC — higher, 0.424
- GCGTTATA — higher, 0.218
- GCACTGAA — lower, -0.136
- AGAGCGTG — lower, -0.169
- AGCCACAA — higher, 0.153
- GAGTCAGA — lower, -0.157
- AGAAGTAG — lower, -0.123
- AGCACCCA — higher, -0.0894
- ACCACCCA — higher, 0.252
- AGCACCCG — higher, 0.125
- AGCACCCT — higher, 0.317
- ACCACCCT — higher, 0.352
- ACCACCCC — higher, -0.00264
- GCAGGCTA — lower, -0.25
- CTATTCGA — higher, -0.0524
- CCTAGCGC — higher, -0.0463
- AGCGATGG — lower, -0.195
- CGACAACC — higher, 0.339
- CCACAACA — higher, 0.109
- CCACAACC — higher, 0.411
- AGACAACC — higher, 0.31
- CCGCAACA — higher, 0.162
- CCACAACG — higher, 0.0128
- CCGCAACC — higher, 0.34
- ACGCAACC — higher, 0.316
- CGACAACA — higher, 0.0946
- GCAGTTAC — higher, 0.109
- CCCAAGAC — higher, -0.045
- GTTGAGAA — higher, -0.027
- AGTACTGG — lower, -0.141
- GCGCTGTA — higher, -0.043
- GCTTAAAC — higher, -0.0479
- CCTTAACA — higher, 0.116
- CCCTAACC — higher, 0.33
- ACCTAACC — higher, 0.269
- CCCTAGGA — higher, 0.0656
- GCCTAACC — higher, 0.125
- GCTTAACA — higher, -0.0361
- ACCTAGGG — higher, 0.119
- ACTTAACC — higher, 0.287
- CCTTAACC — higher, 0.438
- CCCTAGGG — higher, 0.41
- GCTTAACC — higher, 0.327
- CACTTTAC — higher, 0.0657
- AGGTCTCC — higher, 0.00142
- ACACTTTC — higher, -0.104
- ATCCTCCG — lower, -0.238
- ATCCAACG — lower, -0.139
- TCGCAACA — higher, -0.0496
- CCCTAAGG — higher, 0.402
- CCCTAAGA — higher, 0.263
- CCCTAAGC — lower, -0.159
- CGGGCGAG — higher, -0.0126
- TCCACCCA — lower, -0.233
- ACCACCCG — higher, 0.184
- CCCACCCG — higher, 0.324
- CCCACCCC — higher, 0.149
- CCCACCCA — higher, 0.323
- GCCACCCA — higher, -0.0281
- GTCTTCTA — higher, -0.0319
- CTGATGGA — lower, -0.254
- GACCTTGC — higher, 0.133
- AACCTTGT — higher, 0.229
- AACCTTGA — higher, 0.429
- GTCCTTGA — higher, 0.113
- TACCTTGA — higher, 0.337
- CACCTTGA — higher, 0.179
- GACCTTGA — higher, 0.34
- AACCTTGC — higher, 0.305
- TACCTTCA — higher, 0.255
- CTAGGGAC — higher, -0.0705
